The source of these data is PubChem BioAssay (NCI).

This is part of a sample that, as a whole, favours compounds with a hit. Of some 83,000 tested, about 20% had one in any assay.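 The test compound was applied at a single concentration to cells in 96-well plates for 48 hours, and percent growth was recorded.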 A number with no mark means an inactive call. The source made the active and inactive calls. Rule for the calls: active = growth percent below 10; inactive = the rest.

Test systems include HCT-15 colon; HT29 colon; SNB-75 CNS; U251 CNS; PC-3 prostate; SK-MEL-5 melanoma; LOX IMVI melanoma; SK-MEL-28 melanoma; EKVX NSCLC; SN12C renal; UO-31 renal; TK-10 renal; ACHN renal; CAKI-1 renal; CCRF-CEM leukemia; MOLT-4 leukemia; SNB-19 CNS; UACC-62 melanoma; SK-MEL-2 melanoma; A498 renal.
Holding throughout (assay): NCI-60 one-dose screen, 48 h (100 = growth as untreated, 0 = no growth, -100 = all killed)
Holding throughout (details): 10 µM unless noted

In the case of `COc1ccc(C(=O)c2cc(C)c(OC)c(C)c2)c(OC)c1NC(C)=O`, the growth in the test on HCT-15 colon is 16.3%; with HT29 colon it was 3.24% (active); in the test with SNB-75 CNS, 56.2%; in the test with U251 CNS it was 21.4%; with PC-3 prostate it was 20.9%; in the test on SK-MEL-5 melanoma it was 20.6%. The growth was 32% in the test with LOX IMVI melanoma; 49.5% in the test with SK-MEL-28 melanoma; 56% with EKVX NSCLC; 34.8% in the test on SN12C renal; 40% with UO-31 renal; 51.9% with TK-10 renal. For the same molecule, the growth is 24.9% in the test with ACHN renal, 42.4% in the test on CAKI-1 renal, 20.8% in the test with CCRF-CEM leukemia and 38.7% in the test with MOLT-4 leukemia.
In the case of `CC(C)c1ccc(Nc2ccc3c(OCCCN4CCN(C)CC4)cccc3n2)cc1`, the growth in the test on HCT-15 colon was -35.9% (active); with HT29 colon it was -50.3% (active); in the test with SNB-19 CNS, 63.7%; in the test on U251 CNS it was 23.9%; with PC-3 prostate, 62.9%; in the test on SK-MEL-5 melanoma, 58.3%. In addition, the growth in the test with UACC-62 melanoma is 1.02% (active); in the test with LOX IMVI melanoma, -70.7% (active); with SK-MEL-28 melanoma, 13.7%; with SK-MEL-2 melanoma, 105%; with EKVX NSCLC it was 80.7%; in the test on SN12C renal, 91.3%. Further, the growth is 71.5% in the test on UO-31 renal; 91% in the test on TK-10 renal; 80.4% in the test with ACHN renal; 64.4% in the test on CAKI-1 renal; 77.8% with A498 renal; 30% in the test with CCRF-CEM leukemia.
For the molecule `Cc1cccc(NC(=O)Nc2ccc(-n3cnc4cc(-c5ccc(O)cc5)ccc43)cc2)c1`, the growth with HCT-15 colon is 18.8%; in the test on HT29 colon, 28.4%; in the test on SNB-75 CNS it was 69.2%; in the test on U251 CNS it was 26.5%; in the test on PC-3 prostate it was 31.2%; in the test on SK-MEL-5 melanoma, 14.4%. Also, the growth is 27.3% with UACC-62 melanoma; 30.6% with LOX IMVI melanoma; 44% with SK-MEL-28 melanoma; 35.8% in the test on EKVX NSCLC; 23% in the test with SN12C renal; 27.2% in the test with UO-31 renal. For the same molecule, the growth in the test with TK-10 renal is 21.8%; in the test with ACHN renal it was 16.1%; in the test on CAKI-1 renal, 35%; with CCRF-CEM leukemia it was 17.8%; in the test on MOLT-4 leukemia, 13.1%.
For the molecule `COc1ccc(/C=C(\C#N)n2nc3cccc(F)c3n2)cc1`, the growth in the test on HCT-15 colon is 96.9%; in the test on HT29 colon, 112%; in the test with SNB-75 CNS it was 81.5%; with U251 CNS it was 102%; in the test with PC-3 prostate, 111%; in the test on SK-MEL-5 melanoma, 95.8%. Further, the growth was 91% with UACC-62 melanoma; 101% in the test with LOX IMVI melanoma; 103% with SK-MEL-28 melanoma; 100% in the test with SK-MEL-2 melanoma; 104% with EKVX NSCLC; 104% with SN12C renal. In addition, the growth with UO-31 renal is 89.6%; in the test with TK-10 renal, 100%; in the test with ACHN renal, 99.7%; in the test on CAKI-1 renal, 81.2%; with CCRF-CEM leukemia it was 98%; in the test with MOLT-4 leukemia, 100%.
`CN1CCN(c2ccc(NC3=C(Cl)C(=O)c4ncccc4C3=O)cc2C(F)(F)F)CC1`: the growth in the test with HCT-15 colon is -47% (active); in the test with HT29 colon, 78.3%; in the test on SNB-75 CNS, 96.9%; in the test on U251 CNS, 88.6%; in the test with PC-3 prostate, 62.9%; with SK-MEL-5 melanoma, 92.8%. Moreover, the growth in the test with UACC-62 melanoma is 87%; in the test with LOX IMVI melanoma it was -56.2% (active); with SK-MEL-28 melanoma, 76.9%; in the test on SK-MEL-2 melanoma it was 89%; in the test on EKVX NSCLC, 110%; in the test with SN12C renal, 93.9%. Moreover, the growth in the test with UO-31 renal is -80.4% (active); with TK-10 renal, -65.9% (active); in the test on ACHN renal it was -56.2% (active); in the test with CAKI-1 renal, -95.6% (active); in the test with CCRF-CEM leukemia, -1.56% (active); in the test on MOLT-4 leukemia it was 1.95% (active).
As for `COC(=O)/C=C1\S/C(=N\NC(=O)c2cc3ccc2/C=C\c2ccc(cc2)/C=C\3)N(Cc2ccccc2)C1=O`, the growth in the test on HCT-15 colon is 27.8%; with HT29 colon, 12.4%; in the test on SNB-75 CNS, 51.2%; with U251 CNS, 55%; in the test with PC-3 prostate it was 17.8%; with SK-MEL-5 melanoma, 82.3%. Also, the growth in the test on LOX IMVI melanoma was 6.21% (active); with SK-MEL-28 melanoma, 101%; in the test on SK-MEL-2 melanoma, 85.6%; in the test with EKVX NSCLC, 77.7%; in the test with SN12C renal it was 61.2%; with UO-31 renal, 45%. Besides, the growth in the test with TK-10 renal was 95.5%; in the test with ACHN renal it was 46.1%; with CAKI-1 renal it was 65.8%; with CCRF-CEM leukemia, 3.83% (active); in the test with MOLT-4 leukemia it was 1.09% (active).
On to `COc1cc2oc(-c3cccc(C(=O)Nc4ccc5c(c4)OCO5)c3)cc(=O)c2c(O)c1OC`, for which the growth was 93.6% in the test with HCT-15 colon; 76.3% in the test with HT29 colon; 84.6% in the test with SNB-75 CNS; 55.8% in the test with U251 CNS; 72.3% in the test on PC-3 prostate; 84% in the test on SK-MEL-5 melanoma. The growth with UACC-62 melanoma is 81.4%; in the test on LOX IMVI melanoma, 88.2%; in the test on SK-MEL-28 melanoma it was 89.8%; in the test with SK-MEL-2 melanoma, 89.9%; in the test on EKVX NSCLC it was 87%; in the test with SN12C renal, 68.7%. The growth in the test on UO-31 renal is 82.1%; with TK-10 renal, 98.6%; with ACHN renal, 75.3%; with CAKI-1 renal, 76.9%; in the test on CCRF-CEM leukemia it was 97.2%; with MOLT-4 leukemia, 101%.
With `O=C1Nc2cc(-c3ccc(NC(=O)c4ccccc4)cc3)ccc2/C1=C/c1ccc[nH]1`, the growth is 87.9% in the test on HCT-15 colon; 109% in the test with HT29 colon; 98.8% in the test on SNB-19 CNS; 90.2% in the test on U251 CNS; 101% in the test on PC-3 prostate; 103% in the test with SK-MEL-5 melanoma. The growth in the test with UACC-62 melanoma is 98.4%; in the test on LOX IMVI melanoma, 96.2%; in the test on SK-MEL-28 melanoma, 119%; in the test with SK-MEL-2 melanoma, 102%; in the test with EKVX NSCLC it was 51.1%; with SN12C renal, 101%. The growth was 71.6% in the test with UO-31 renal; 95.8% with ACHN renal; 100% in the test with CAKI-1 renal; 92.4% in the test with CCRF-CEM leukemia; 92.8% in the test with MOLT-4 leukemia.
